Our source for the Potency, outcome and max response values is PubChem BioAssay (NCATS).

Structures are written as SMILES. Unmarked numbers belong to inactive results. Results filed as inconclusive are left out. The source made the active and inactive calls. Calls follow the shape of the dose curve; as a rule, active = well fitted curve in the direction sought with a large enough effect; inconclusive = small, poorly fitted or top-dose-only effect, or another doubt; inactive = no such curve, though single readings can be large; an effect the other way counts as inactive or inconclusive.

Test [1] is described as follows: qHTS to identify inhibitors of the type 1 interferon - major histocompatibility complex class I in skeletal muscle: primary screen against the NCATS LOPAC collection (AID 1347405).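 Also: human myoblasts with HiBiT tag on endogenous HLA-B stimulated by IFN-beta; lytic HiBiT luminescence reporting HLA-B protein level.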 Also: potency is read from the fitted curve at half-maximal effect. An outline of the steps: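 HLA-B HiBiT myoblasts, IFN-b 4 ng/ml, dexamethasone-free medium; compounds 7-pt 1:4.3 titration, top 46 uM final; 24 h at 37 C; Nano-Glo HiBiT lytic reagent, 10 min RT, luminescence.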
For orientation: In qHTS, concentration-response curves come from the screen itself.

The nature of test [2]: qHTS for inhibitors of adenylyl cyclases using a fission yeast platform: a pilot screen against the NCATS LOPAC library (AID 1347410).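 Also: plate controls were DMSO vehicle for no effect and DPI positive control for full effect.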 A digest of the protocol: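 Read-out: fbp1-GFP fluorescence by laser scanning cytometry (488 nm laser), a gain of signal when AC/cAMP-PKA signalling is inhibited. Strain CHP2027 expressing AC9, GNAS and PDE4D2; compounds at up to 57 µM; 18 h, 30C.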

Test [3] is described as follows: Validation qHTS assay for inhibitors of Activation Induced Cytidine Deaminase (AID): UDG Counterscreen signal (AID 1347427). Also: 0% is about no effect. A digest of the protocol:
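Fluorescence at 560 nm excitation, 665 nm emission reports UDG signal after 250 mM NaOH (2x) addition and 30 min. Enzymes (AID 1 uM, UDG 2 U/mL, at 4/3x) preincubated 10 min with compound, then 4 h with 4x 250 nM DJC20/DJC23 substrate at room temperature.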

Test [4] deals with Single-stranded DNA cytosine deaminase (Homo sapiens) (UniProt Q9GZX7). As to the kind of experiment: Validation qHTS assay for inhibitors of Activation Induced Cytidine Deaminase (AID): AID signal (AID 1347429). Also: % is scaled to controls: 0 for no effect and ±100 for the full control effect. A digest of the protocol: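 AID+UDG coupled FRET deamination; cpds up to 114 uM final; DJC20/DJC23 substrate, 4 hr RT; NaOH stop, 30 min RT; read Ex 540/Em 590.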
The target in test [5] is Calcium and integrin-binding protein 1 (Homo sapiens) (UniProt Q99828). As to the kind of experiment: Validation qHTS for Identification of Calcium Integrin Binding protein 1 (CIB1) Competitor (AID 1508618). Also: % is scaled to controls: 0 for no effect and ±100 for the full control effect. An outline of the steps:
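CIB1-GST (1 uM final) in 5 mM HEPES pH 7.4, 125 mM NaCl, 5 mM CaCl2, 0.01% Tween20 was preincubated 15 min at room temperature with compound (up to 114 uM), then FITC-alphaIIb peptide (100 nM) added for 15 min; fluorescence polarization read.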

A short description of test [6]: Cell Viability qHTS for small molecule stabilizers of the endoplasmic reticulum resident proteome (AID 1508629).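 Also: human SH-SY5Y neuroblastoma cells carrying the GLuc-SERCaMP reporter; compound exposure about 46 h in total before the viability read; % is scaled to controls: 0 for no effect and ±100 for the full control effect.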 Conditions: cell viability counter-screen, 100 nM thapsigargin for final 4 h.
For test [7], the target named is Papain (Carica papaya) (UniProt P00784). As to the kind of experiment: Primary qHTS assay for inhibitors of the protease papain (AID 1645873).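 Also: papain turnover of Z-FR-AMC read as the AMC fluorescence gain over 10 min.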 Also: potency is read from the fitted curve at half-maximal effect.
The nature of test [8]: Primary qHTS for inhibitors of La Crosse Virus (LACV) - induced cell death in SH-SY5Y cells (AID 1508616).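 Also: top concentration of the series differs between compounds; 0% = infected DMSO wells and 100% = uninfected DMSO wells; higher means more rescue of cells from virus-induced death.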 A digest of the protocol:
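Cytopathicity rescue screen: compounds pinned onto SH-SY5Y cells, which are then infected with LACV (MOI 0.01) and held 6 days at 37C. Percent activity is scaled between infected DMSO control and uninfected DMSO control.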

The nature of test [9]: Primary qHTS for small molecule stabilizers of the endoplasmic reticulum resident proteome: Secreted ER Calcium Modulated Protein (SERCaMP) assay (AID 1508630). Also: % is scaled to controls: 0 for no effect and ±100 for the full control effect. An outline of the steps:
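The SH-SY5Y reporter protocol was run at 3 concentrations up to 38.3 uM (primary) or 11 concentrations (follow-up): 16 h compound, 100 nM thapsigargin for 4 h, then extracellular luciferase luminescence.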

Sequence of Papain (Carica papaya) (P00784 whole entry, looked up): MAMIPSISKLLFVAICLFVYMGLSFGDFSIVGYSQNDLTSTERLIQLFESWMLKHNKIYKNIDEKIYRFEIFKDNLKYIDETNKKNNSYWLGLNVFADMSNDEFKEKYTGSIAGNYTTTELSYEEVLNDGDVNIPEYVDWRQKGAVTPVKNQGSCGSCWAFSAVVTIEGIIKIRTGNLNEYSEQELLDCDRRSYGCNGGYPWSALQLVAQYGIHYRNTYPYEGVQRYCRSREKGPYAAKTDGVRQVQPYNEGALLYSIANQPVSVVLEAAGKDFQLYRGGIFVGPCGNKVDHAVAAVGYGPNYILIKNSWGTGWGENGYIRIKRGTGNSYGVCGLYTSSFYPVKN
Sequence of Calcium and integrin-binding protein 1 (Homo sapiens) (Q99828 whole entry, looked up): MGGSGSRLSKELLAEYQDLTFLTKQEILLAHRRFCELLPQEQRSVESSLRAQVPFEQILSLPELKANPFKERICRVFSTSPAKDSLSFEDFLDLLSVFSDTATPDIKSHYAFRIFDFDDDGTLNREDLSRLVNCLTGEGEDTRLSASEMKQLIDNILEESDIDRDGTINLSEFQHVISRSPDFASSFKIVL
Sequence of Single-stranded DNA cytosine deaminase (Homo sapiens) (Q9GZX7 whole entry, looked up): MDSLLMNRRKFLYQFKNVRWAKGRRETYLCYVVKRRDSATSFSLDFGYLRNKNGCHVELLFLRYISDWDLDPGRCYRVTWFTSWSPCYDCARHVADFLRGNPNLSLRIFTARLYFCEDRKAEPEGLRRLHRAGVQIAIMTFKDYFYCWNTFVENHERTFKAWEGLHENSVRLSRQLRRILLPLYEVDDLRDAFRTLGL

On to `CN1CCCC1CCOC(C)(c1ccccc1)c1ccc(Cl)cc1` (stereo not drawn), for which the Potency entry in [1], in test [3], in test [4], in test [5] and in test [7] was “inactive” in each case. Also, the molecule was called inactive in test [2]. In test [6], the max response was 8.32%.
With `C[C@H](O)C(=O)C1=Nc2c(nc(N)[nH]c2=O)NC1`, the Potency entry in test [1], in test [3], in [4], in test [8] and in test [9] was “inactive” each time. Also, the molecule was called inactive in test [2]. For the same molecule, the Potency in [7] is 28.2 µM (active).
Regarding `O=C(O)[C@H]1NCCC[C@H]1C(=O)O`, the Potency result in [1], in test [3], in test [4], in [8], in test [9] and in [7] was “inactive” each time. Besides, the molecule was classed as inactive in test [2].
In the case of `CC(N)(C(=O)O)c1ccc(C(=O)O)cc1` (stereo not drawn), the Potency entry in [1], in test [3], in test [4], in test [8], in test [9] and in test [7] was “inactive” throughout. Moreover, the result in [2] was inactive.
Turning to `CC(C)C[C@H](NC(=O)[C@H](O)[C@H](N)Cc1ccccc1)C(=O)O`, the Potency entry in [1], in test [3], in test [4], in test [5], in [9] and in test [7] was “inactive” in each case. In addition, in test [2], the result was inactive.
Consider `COc1ccc2c(c1)c(CC(=O)O)c(C)n2Cc1ccc(Cl)cc1`, for which the Potency entry in test [1], in test [3], in test [4], in test [8], in test [9] and in test [7] was “inactive” throughout. In addition, the outcome in test [2] was inactive.
Take `NC(N)=N[C@@H](CCC(=O)O)C(=O)O`: the Potency result in [1], in test [3], in test [4], in test [8], in test [9] and in test [7] was “inactive” in each case. Besides, the result in test [2] was inactive.
Regarding `NC(=O)c1cc[n+](CC2=C(C(=O)O)N3C(=O)[C@@H](NC(=O)[C@@H](c4ccccc4)S(=O)(=O)[O-])[C@H]3SC2)cc1`, the Potency result in test [1], in test [3], in test [4], in [8], in test [9] and in test [7] was “inactive” throughout. The outcome in [2] was inactive.
Take `Cc1cc(Cn2cnc3c2C[C@@H](C(=O)O)N(C(=O)C(c2ccccc2)c2ccccc2)C3)ccc1N`: the Potency result in [1], in [3], in test [4], in [8], in test [9] and in test [7] was “inactive” throughout. In addition, the molecule was called inactive in test [2].
In the case of `O=C1OC(=O)C2C3CCC(O3)C12` (stereo not drawn), the Potency result in [1], in [3], in [4], in [5], in [9] and in test [7] was “inactive” throughout. The molecule was classed as inactive in [2].
With `O=c1onc2n1-c1cc(Br)ccc1OC2`, the Potency result in test [1], in [3], in [4], in test [5], in [9] and in test [7] was “inactive” throughout. The result in test [2] was inactive.
For `O=c1[nH]ccc2c(O)cccc12`, the Potency entry in test [1], in [3], in [4], in test [5], in test [9] and in test [7] was “inactive” in each case. Also, the molecule was classed as inactive in [2].
As for `CSc1nc(N)c2ncn([C@@H]3O[C@H](COP(=O)(O)OP(=O)(O)O)C(O)[C@H]3O)c2n1` (stereo partly drawn), the Potency result in [1], in test [3], in test [8], in test [5], in test [9] and in test [7] was “inactive” throughout. Moreover, in test [2], the outcome was inactive.
For `Nc1ncnc2c1ncn2C1CCCO1` (stereo not drawn), the Potency entry in test [1], in [3], in test [8], in test [5], in test [9] and in test [7] was “inactive” in each case. Besides, in test [2], the result was inactive.
`Cc1nc(N=Nc2cc(S(=O)(=O)O)c3cc([N+](=O)[O-])cc(S(=O)(=O)O)c3c2)c(COP(=O)(O)O)c(C=O)c1O`: in test [1], the Potency was 15.8 µM (active). Besides, in test [2], the molecule was called inactive. Moreover, the Potency entry in test [3], in [4] and in test [9] was “inactive” throughout.
`O=c1oc(Cl)c(Cl)c2ccccc12`: the Potency result in test [1], in test [3], in test [4], in test [9] and in [7] was “inactive” throughout. Further, the molecule was classed as inactive in test [2].
In the case of `C=C1C[C@@]23CC[C@H]4[C@@](C)(CCC[C@@]4(C)C(=O)OC4OC(CO)C(O)C(O)C4O)[C@@H]2CC[C@]1(OC1OC(CO)C(O)C(O)C1OC1OC(CO)C(O)C(O)C1O)C3` (stereo partly drawn), the Potency entry in test [1], in [3], in test [4], in test [5] and in test [7] was “inactive” each time. Besides, the molecule was classed as inactive in [2].
For the molecule `c1ccc2c(c1)CC(N1CCN(c3cccc4c3OCCO4)CC1)C2`, the Potency entry in test [1], in [3], in test [8], in test [5], in test [9] and in test [7] was “inactive” in each case. For the same molecule, in test [2], the call was inactive.
On to `N[C@H]1CONC1=O`, for which the Potency entry in test [1], in test [3], in test [4], in [5], in test [9] and in test [7] was “inactive” throughout. Also, the result in test [2] was inactive.
`Cc1nc2n(c(=O)c1CCN1CCC(c3noc4cc(F)ccc34)CC1)CCCC2O` (stereo not drawn): the Potency result in [1], in [3], in test [4], in test [9] and in [7] was “inactive” in each case. In test [2], the molecule was classed as inactive.
Regarding `CC(N)=NCCCC[C@@H](N)C(=O)O`, the Potency result in test [1], in test [3], in test [4], in [5] and in test [7] was “inactive” in each case. Further, the molecule was called inactive in test [2].
On to `CCCCCC[C@@H]([C@@H](C)O)n1cnc2c(N)ncnc21`, for which the Potency result in test [1], in test [3], in [8], in test [5], in test [9] and in [7] was “inactive” throughout. For the same molecule, in test [2], the molecule was classed as inactive.
Take `[N-]=[N+]=Nc1ccc(C(=O)CSC[C@H](NC(=O)CC[C@H](N)C(=O)O)C(=O)NCC(=O)O)cc1`: the Potency result in [1], in [3], in test [8], in test [5] and in test [9] was “inactive” throughout. Further, the result in [2] was inactive.
Turning to `O[Si](CCCN1CCCCC1)(c1ccc(F)cc1)C1CCCCC1` (stereo not drawn), the Potency entry in test [1], in test [3], in test [4], in test [5] and in test [7] was “inactive” in each case. In test [2], the call was inactive.
With `COc1cc(CC(=O)O)ccc1O`, the Potency entry in test [1], in [3], in test [4], in test [9] and in test [7] was “inactive” throughout. Further, the molecule was classed as inactive in test [2].
For the molecule `NC1(C(=O)O)CCCCC1`, the Potency result in test [1], in test [3], in test [4], in [5], in test [9] and in [7] was “inactive” throughout. In addition, the result in [2] was inactive.
As for `NCC(O)C1CCCCCCC1` (stereo not drawn), the Potency entry in test [1], in test [3], in test [4], in test [5], in test [9] and in test [7] was “inactive” throughout. The result in test [2] was inactive.
On to `CCn1c(=O)[nH]c2cc(Cl)c(Cl)cc21`, for which the Potency in test [1] is 3.16 µM (active). For the same molecule, the result in test [2] was inactive. Besides, the Potency entry in [3], in test [4], in test [9] and in test [7] was “inactive” in each case.
In the case of `CCSC(=N)N`, the Potency entry in [1], in test [3], in [4], in test [5], in test [9] and in test [7] was “inactive” each time. The call in test [2] was inactive.
